A short description of the experiment: small-molecule binders of probe aInhba, primary screen, biochemical, small-molecule microarray, 635/667 nm fluorescence (AID 1148).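 Further: score merges 667nm spot fluorescence with signal-to-noise for antibody binding to printed compounds.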 The conditions noted are these: higher = more signal.
In turn, `COc1cc2c(cc1O)C(c1cccs1)N(Cc1cc3c(cc1Br)OCO3)CC2` (stereo not given) registered a composite z-score of 0.0268.
`CCC#CCN(Cc1ccccc1Br)[C@H](/C=C/C1CC1)[C@@H](O)Cc1ccccc1`: the composite z-score is -0.154.
In turn, `COC(=O)[C@@]1(Cc2ccccc2)[C@H]2c3cc(C(=O)N4CCCC4)n(CCc4ccccn4)c3C[C@H]2CN1C(=O)c1ccccc1` showed a composite z-score of 0.605.
For `CCCCC(CC)C(O)C1C=CC2C(=O)N(c3ccccc3)C(=O)C2N1Nc1ccccc1F` (stereo not given), the composite z-score is -0.128.
Molecule `[N-]=[N+]=Nc1ccccc1[C@@H]1OC(c2ccc(OCCCO)cc2)=N[C@]1(Cc1ccccc1)C(=O)N1CCCCC1` registered a composite z-score of 0.134.
In turn, `CC1CC/C=C\[C@H]2OC34C=CCN(C(C)C)C(=O)[C@H]3N(CCO)C(=O)[C@@H]4C2C(=O)O1` (stereo not given in full) had a composite z-score of -0.203.
`CCOC(=O)C1=C[C@@H](C(C)(C)C)N(S(=O)(=O)c2ccc(C)cc2)[C@H]1c1cccc2ccccc12` gave a composite z-score of 0.0421.
To `CC(C)[Si]1(C(C)C)OCc2cc(-c3ccc(-c4ccc(Cl)c(Cl)c4)o3)nc(-c3ccccc3)c21` belongs -0.295; to `CCCCCCc1nc(Cc2cc(OC)c(OC)c(OC)c2)cc2c1[Si](C(C)C)(C(C)C)OC2`, 0.0973.
The molecule `C=CC[C@@H](OC(=O)Nc1ccc(SC)cc1)c1ccc(O)c(F)c1` came in with a composite z-score of -0.0468.
As for `Cc1ccc(NN2C(C(O)c3c(F)cccc3Cl)C=CC3C(=O)N(C4CCCCC4)C(=O)C32)cc1` (stereo not given), the composite z-score was -0.0675.
For `COc1ccc([Si](C)(C)[C@@H]2[C@@H](CC(=O)N(CCO)Cc3ccccc3)O[C@]3(C(=O)N(Cc4cccc(N5CCCCC5=O)c4)c4ccccc43)[C@H]2C)cc1`, the composite z-score amounted to 0.187.
In turn, `NC(=O)[C@H]1[C@@H]2C(=O)O[C@@H](c3ccccc3)[C@@H](c3ccccc3)N2[C@@H](c2ccc(OCCO)cc2)[C@]12C(=O)Nc1ccc(C#CCCO)cc12` gave a composite z-score of 0.136.
With `COc1cc(C(O)C2C=CC3C(=O)N(C)C(=O)C3N2Nc2ccccc2)cc(OC)c1OC` (stereo not given), the composite z-score is 0.813.
In turn, `C#Cc1cc2ccccc2oc1=O` came in with a composite z-score of -0.149.
Turning to `CC(=O)NCCCC[C@@H]1NC(=O)[C@@H]2C[C@H](C(=O)NCCCCCN)[C@H](c3cccc(OCCO)c3)N2C1=O`, the composite z-score is -0.19.
`COc1ccc(CCNC(=O)[C@@]2(c3ccc([N+](=O)[O-])cc3)CC(=O)N(C3CCCCC3)[C@@H]2c2ccc(CO)cc2)cc1` gave a composite z-score of 0.249.
In turn, `NCCCCCNC(=O)[C@@H]1C[C@@H]2C(=O)N[C@@H](CCCCN)C(=O)N2[C@@H]1c1ccc(O)cc1` showed a composite z-score of 0.217.
As for `NCCCCCNC(=O)[C@H]1C[C@H]2C(=O)N3CCC[C@H]3C(=O)N2[C@H]1c1cccc(OCCO)c1`, the composite z-score was 0.0792.
As to `COCCOC(=O)N1C(=O)[C@@]2(c3cc(C#CCCO)ccc31)[C@H](c1ccc(OCCO)cc1)N1[C@H](c3ccccc3)[C@H](c3ccccc3)OC(=O)[C@H]1[C@@H]2C(=O)Nc1nc2ccccc2s1`, the composite z-score is 0.358.
`COC(=O)C1=CC(CCCO)=CC(c2cccs2)N(C)C=C1C(=O)OC` (stereo not given) showed a composite z-score of 0.0485.
For `COCCOC(=O)N1C(=O)[C@@]2(c3cc(C#CC4(O)CCCCCC4)ccc31)[C@H](c1ccc(O)cc1)N1[C@H](c3ccccc3)[C@H](c3ccccc3)OC(=O)[C@H]1[C@@H]2C(=O)N1CCN(c2ncccn2)CC1`, the composite z-score was -0.0918.
Consider `COc1ccc([Si](C)(C)[C@@H]2[C@@H](CCO)O[C@]3(C(=O)N(Cc4cccc(NC(=O)[C@H](C)O)c4)c4ccccc43)[C@H]2C)cc1`, for which the composite z-score was -0.128.
On to `Cc1ccc(S[C@]2(C(=O)O)CC(=O)N(C3CCCCC3)[C@@H]2c2ccc(CO)cc2I)cc1`, for which the composite z-score turned out to be 0.239.
As for `O=C1C[C@]2(c3ccc([N+](=O)[O-])cc3)C(=O)N(C3CC3)c3cc(CO)ccc3[C@H]2N1CC12CC3CC(CC(C3)C1)C2`, the composite z-score is -0.0403.
In turn, `COCCCNC(=O)[C@@]1(Sc2ccc(C)cc2)CC(=O)N(C2Cc3ccccc3C2)[C@@H]1c1ccc(CO)cc1` yielded a composite z-score of -0.327.
With `O=C1OCCC=C[C@H]2OC34C=CCN(c5ccc6ccccc6c5)C(=O)[C@H]3N(CCCO)C(=O)[C@@H]4C12` (stereo not given in full), the composite z-score was -0.239.
`COC(=O)[C@@]1(Cc2ccc(F)cc2)[C@H]2c3cc(C(=O)N(C)C)n(CCc4ccc(OC)c(Br)c4)c3C[C@H]2CN1C(=O)c1ccccc1` returned a composite z-score of 0.925.
`[N-]=[N+]=Nc1ccccc1C[C@@]1(C(N)=O)N=C(c2ccc(OCCCO)cc2)O[C@@H]1c1ccccc1N=[N+]=[N-]` came in with a composite z-score of 0.258.
The molecule `O=C(NCc1ccc(F)cc1)[C@H]1C[C@H]2C(=O)NCC(=O)N2[C@H]1c1ccc(O)cc1` showed a composite z-score of 0.177.
For `C=CCNC(=O)[C@@H]1[C@H]2C(=O)O[C@H](c3ccccc3)[C@H](c3ccccc3)N2[C@H](c2ccccc2OCCO)[C@@]12C(=O)Nc1ccc(C#CCCO)cc12`, the composite z-score was 0.0111.
For `CCOC(=O)C[C@H]1[C@H](OC(=O)Cc2ccc3c(c2)OCO3)[C@@H](NC(=O)C2CCCCC2)c2cc(OCCCO)ccc2N1C(=O)c1ccccc1`, the composite z-score is -0.0313.
`COc1ccc([Si](C)(C)[C@@H]2[C@@H](CCO)O[C@]3(C(=O)N(Cc4ccccc4)c4ccc(N5CCOC5=O)cc43)[C@H]2C)cc1` gave a composite z-score of -0.016.
To `C=C(/C(=C/C[C@H](OC(C)=O)c1ccc(CO)o1)c1cnc2ccccc2c1)C(C)C` belongs 0.0528; to `CCCCCCCCCCC(O)C1C=CC2C(=O)N(c3ccccc3)C(=O)C2N1Nc1ccc(C#N)cc1` (stereo not given), 0.215.

For the origin of these results see PubChem BioAssay.
